{
  "source": "PubChem BioAssay (NCATS)",
  "note": "Results filed as inconclusive are left out. Active and inactive are the calls of the source. The call rests on the fitted dose curve; in most records, active means well fitted curve in the direction sought with a large enough effect; inconclusive means small, poorly fitted or top-dose-only effect, or another doubt; inactive means no such curve, though single readings can be large or run the other way.",
  "data": [
    {"assay": "Dual reporter qHTS for antagonist of Pregnane X Receptor (hPXR) against the NCATS DSHEA and TCM libraries: Fluorescence Readout (AID 1920061); further: 0% is about no effect", "settings": "PXR dual reporter cells, antagonist mode; series mostly up to 40 µM", "from_the_text": "Assay Development and Screening Technology Laboratory (ADST)\nNational Center for Advancing Translational Sciences (NCATS), Rockville, MD\nNational Institute of Health (NIH), Bethesda, Maryland\nDietary Supplements and Natural Products have minor oversight of their safety and efficacy. We assembled a collection of Dietary Supplements and Natural Products (DSNP) as well as Traditional Chinese Medicinal (TCM) Plant extracts, which were screened against an in vitro panel of assays, including a liver cytochrome p450 enzyme panel, CAR/PXR signaling pathways, and P-gp transporter assays, to assess their activity. This pipeline facilitated the interrogation of Natural Product-Drug Interaction (NaPDI) through prominent metabolizing pathways. In addition, we compared the activity profiles of the DSNP/TCM substances with those of an approved drug collection. Many of the approved drugs have well-annotated mechanisms of action (MOA) while the MOAs for most of the DSNP and TCM samples remain unknown. Based on the premise that compounds with similar activity profiles tend to share similar targets or MOA, we clustered the library activity profiles to identify overlap with the NCATS Pharmaceutical Collection to predict the MOAs of the DSNP/TCM substances. Overall, we highlight four significant bioactivity profiles (measured by p-values) as examples of this prediction. To assess broad cytotoxicity, we employed screening against a HepG2 cell line. In addition, transporter-mediated drug interactions are utilized in the characterization of DDIs using a P-glycoprotein (P-gp) assays. To profile potential P-gp activity, a differential cell viability was measured against two cell lines: a parental KB-3-1 human cervical adenocarcinoma cell line and the drug-resistant subline KB-8-5-11 that overexpresses P-gp.\nTo this end, we profiled both collections for potential CAR and/or PXR activity, employing a previously published 1536-well qHTS assay.\n[1] Lee TD, et al. A High-Throughput Screen of a Library of Therapeutics Identifies Cytotoxic Substrates of P-glycoprotein. Mol Pharmacol. Nov 2019;96(5):629-640. doi:10.1124/mol.119.115964\nFor PXR luciferase reporter gene assays, we used hPXR-LucHepG2cells provided by Dr. Taosheng Chen (Department of Chemical Biology and Therapeutics, St. Jude Children's Research Hospital). Cells were cultured in EMEM supplemented with 10% fetal bovine serum, 100U/mL penicillin and 100ug/mL streptomycin, and 500ug/mL of geneticin.\nPROTOCOL TABLE (as described by Inglese J, Shamu CE and Guy RK. 2007)\nSEQUENCE No. (e.g., 1, 2, 3, etc.); PARAMETER (e.g., Cells, Incubation, Reagent, etc.); VALUE; DESCRIPTION.\n1; Cells; 5 uL; hPXR-LucHepG2; white solid-bottom Greiner plate.\n2; Incubation; 5h; 37C, 95% humidity, 5% CO2\n3; Compounds and control; 23 nL; Kalypsis pintool (Wako USA).\n4; Reagent; 1uL; rifampicin (RIF) in the antagonist mode.\n6; Reagent; 1 uL; CellTiter-Fluor detection reagent.\n7; Incubation; 1 hr; 37C, 5% CO2.\n8; Read; Fluorescence; ViewLux plate reader.\n9; Reagent; 4 uL; ONE-Glo Luciferase detection reagent.\n10; Incubation; 30 min; room temperature.\n11; Read; Luminescence; ViewLux plate reader.\nNOTES (numbers refer to Sequence numbers above)\n1. Briefly, 5uL of hPXR-LucHepG2 cells in phenol red-free DMEM containing 5% charcoal-stripped FBS, 1 mM sodium pyruvate (Invitrogen), 2 mM L-glutamine (Invitrogen), and 100 U/mL penicillin and 100ug/mL streptomycin were dispensed using a BioRAPTR FRD at 4 x 10^5cells/mL (2000cells/well) in tissue culture-treated 1536-well white assay plates (GreinerBio-One).\n2. Plates were incubated for 5h at 37C, 95% humidity, and 5% CO2 to allow for cell attachment.\n3. Compounds (final concentration for most substances ranged from 15.6 nM to 45.9uM), positive SPA70 (final concentration range of 2.8 nM to 92uM for the antagonist mode), and cytotoxicity control tetraoctyl ammonium bromide (final concentration of 92uM) were transferred (23 nL) via pintool (Wako Automation).\n4-5. […]", "values": [
      {"compound": "COc1ccc(/C=C/c2cc(OC)cc(=O)o2)cc1", "outcome": "inactive"},
      {"compound": "COc1cc(-c2oc3cc(O)cc(O)c3c(=O)c2O)ccc1O", "outcome": "inactive"},
      {"compound": "O=C(/C=C/c1ccc(O)c(O)c1)O[C@@H]1CC(O)(C(=O)O)C[C@@H](OC(=O)/C=C/c2ccc(O)c(O)c2)C1O", "note": "(stereo not given in full)", "outcome": "inactive"},
      {"compound": "O=C(O)CC(O)(C(=O)O)C(O)C(=O)O", "note": "(stereo not given)", "outcome": "inactive"},
      {"compound": "OCCc1ccc(O)cc1", "outcome": "inactive"},
      {"compound": "CC(C)=CCCC(C)=CCCC(C)=CCCC=C(C)CCC=C(C)CCC=C(C)C", "outcome": "inactive"},
      {"compound": "O=C(/C=C/c1ccc(O)c(O)c1)O[C@@H]1C[C@](O)(C(=O)O)C[C@@H](O)[C@H]1O", "outcome": "inactive"},
      {"compound": "C=C1C[C@@]23CC[C@H]4[C@@](C)(CCC[C@@]4(C)C(=O)O[C@@H]4O[C@H](CO)[C@@H](O)[C@H](O)[C@H]4O)[C@@H]2CC[C@]1(O[C@@H]1O[C@H](CO)[C@@H](O)[C@H](O[C@@H]2O[C@H](CO)[C@@H](O)[C@H](O)[C@H]2O)[C@H]1O[C@@H]1O[C@@H](C)[C@H](O)[C@@H](O)[C@H]1O)C3", "outcome": "inactive"},
      {"compound": "CC(=O)OC/C=C/c1ccccc1", "outcome": "inactive"},
      {"compound": "Oc1cc(O)c2c(c1)O[C@@H](c1cc(O)c(O)c(O)c1)[C@H](O)C2", "outcome": "inactive"},
      {"compound": "C=C1CC[C@H](O)C/C1=C\\C=C1/CCC[C@]2(C)[C@@H]([C@H](C)CC[C@H](C)C(C)C)CC[C@@H]12", "outcome": "inactive"},
      {"compound": "COc1cc(/C=C/c2ccccc2)oc(=O)c1", "outcome": "inactive"},
      {"compound": "COc1ccccc1/C=C/C=O", "outcome": "inactive"},
      {"compound": "CCCCCC/C=C/CCCCCCCCCC(=O)O", "outcome": "inactive"},
      {"compound": "CCCCCCC/C=C/C(=O)CCc1ccc(O)c(OC)c1", "outcome": "inactive"},
      {"compound": "CC1=C2[C@H](/C=C(\\C)C(=O)O)CC[C@@H](C)[C@H]2CC1", "outcome": "inactive"},
      {"compound": "CC1(C)CC[C@]2(C(=O)O)CC[C@]3(C)C(=CCC4[C@@]5(C)CC[C@H](O)[C@@](C)(CO)C5CC[C@]43C)[C@H]2C1", "note": "(stereo not given in full)", "outcome": "inactive"},
      {"compound": "COc1ccc(-c2coc3cc(O[C@@H]4O[C@H](CO)[C@@H](O)[C@H](O)[C@H]4O)ccc3c2=O)cc1", "outcome": "inactive"},
      {"compound": "CC(C)[C@H](C)CC[C@@H](C)[C@H]1CC[C@H]2[C@@H]3CC=C4C[C@@H](O)CC[C@]4(C)[C@H]3CC[C@]12C", "outcome": "inactive"},
      {"compound": "C=CC(C)(CCC=C(C)C)OC(C)=O", "note": "(stereo not given)", "outcome": "inactive"},
      {"compound": "C=C1C[C@]23CC[C@H]4[C@@](C)(CCC[C@@]4(C)C(=O)O)[C@@H]2CC[C@@]1(O[C@@H]1O[C@H](CO)[C@@H](O)[C@H](O)[C@H]1O[C@@H]1O[C@H](CO)[C@@H](O)[C@H](O)[C@H]1O)C3", "outcome": "inactive"},
      {"compound": "C=C1CC[C@H]2C[C@@H]1C2(C)C", "outcome": "inactive"},
      {"compound": "O=Cc1ccccc1O", "outcome": "inactive"},
      {"compound": "CC(=O)O[C@H]1[C@H](O[C@H]2CC[C@]34C[C@]35CC[C@]3(C)[C@@H]([C@@]6(C)CC[C@@H](C(C)(C)O)O6)[C@@H](O)C[C@@]3(C)[C@@H]5C[C@H](O[C@@H]3O[C@H](CO)[C@@H](O)[C@H](O)[C@H]3O)[C@H]4C2(C)C)OC[C@@H](O)[C@@H]1O", "outcome": "inactive"},
      {"compound": "C[C@@H]1OC(O[C@H]2[C@H](O)[C@@H](O)[C@H](OC[C@H]3O[C@@H](OC(=O)[C@]45CCC(C)(C)C[C@@H]4C4=CCC6[C@@]7(C)CC[C@H](OC8OC[C@H](O)[C@H](O)[C@H]8OC8O[C@@H](C)[C@H](O)[C@@H](O)[C@H]8O)[C@@](C)(CO)C7CC[C@@]6(C)[C@]4(C)CC5)[C@H](O)[C@@H](O)[C@@H]3O)O[C@@H]2CO)[C@H](O)[C@H](O)[C@H]1O", "note": "(stereo not given in full)", "outcome": "inactive"},
      {"compound": "CCCCC/C=C/C/C=C/CCCCCCCC(=O)O", "outcome": "inactive"},
      {"compound": "CC(C)=CCC[C@](C)(O[C@@H]1O[C@H](CO)[C@@H](O)[C@H](O)[C@H]1O)[C@H]1CC[C@]2(C)[C@@H]1[C@H](O)C[C@@H]1[C@@]3(C)CC[C@H](O)C(C)(C)[C@@H]3[C@@H](O[C@@H]3O[C@H](CO)[C@@H](O)[C@H](O)[C@H]3O)C[C@]12C", "outcome": "inactive"},
      {"compound": "CC(C)=CCC[C@](C)(O[C@@H]1O[C@H](CO)[C@@H](O)[C@H](O)[C@H]1O)[C@H]1CC[C@]2(C)[C@@H]1[C@H](O)C[C@@H]1[C@@]3(C)CC[C@H](O[C@@H]4O[C@H](CO)[C@@H](O)[C@H](O)[C@H]4O[C@@H]4O[C@H](CO)[C@@H](O)[C@H](O)[C@H]4O)C(C)(C)[C@@H]3CC[C@]12C", "outcome": "inactive"},
      {"compound": "O=C(/C=C/c1ccc(O)c(O)c1)O[C@@H]1CC(C(=O)O)=C[C@@H](O)[C@H]1O", "outcome": "inactive"},
      {"compound": "O=C(O[C@@H]1Cc2c(O)cc(O)cc2O[C@@H]1c1ccc(O)c(O)c1)c1cc(O)c(O)c(O)c1", "outcome": "inactive"},
      {"compound": "CC/C=C\\C/C=C\\C/C=C\\C/C=C\\CCCCC(=O)O", "activity change, negative = inhibition": "-0.29% [at 5 µM] (inactive)"},
      {"compound": "CC(C)(O)[C@@H]1CC[C@](C)([C@@H]2[C@H](O)C[C@]3(C)C4C[C@@H](O[C@H]5O[C@@H](CO)[C@H](O)[C@@H](O)[C@@H]5O)C5C(C)(C)[C@H](O[C@H]6OC[C@H](O)[C@@H](O)[C@@H]6O)CC[C@]56CC46CC[C@@]23C)O1", "note": "(stereo not given in full)", "outcome": "inactive"},
      {"compound": "CN(CC(=O)O)C(=N)N", "outcome": "inactive"},
      {"compound": "CC(=O)OC1CC2CCC1(C)C2(C)C", "note": "(stereo not given)", "outcome": "inactive"},
      {"compound": "CCCCCCCC/C=C\\CCCCCCCCCCCCCC(=O)O", "outcome": "inactive"},
      {"compound": "CCCCCCCCCCCCCC(=O)O", "outcome": "inactive"},
      {"compound": "CCCCCC/C=C\\CCCCCCCC(=O)O", "outcome": "inactive"},
      {"compound": "C=C1C[C@@]23CC[C@H]4[C@@](C)(CCC[C@@]4(C)C(=O)O[C@@H]4O[C@H](CO)[C@@H](O)[C@H](O)[C@H]4O[C@@H]4O[C@H](CO)[C@@H](O)[C@H](O)[C@H]4O)[C@@H]2CC[C@]1(O[C@@H]1O[C@H](CO)[C@@H](O)[C@H](O)[C@H]1O[C@@H]1O[C@H](CO)[C@@H](O)[C@H](O)[C@H]1O)C3", "outcome": "inactive"},
      {"compound": "O=C(/C=C/c1ccc(O)c2c1[C@H](C(=O)O)[C@@H](c1ccc(O)c(O)c1)O2)O[C@H](Cc1ccc(O)c(O)c1)C(=O)O", "outcome": "inactive"},
      {"compound": "CC1(C)C2CCC1(C)C(O)C2", "note": "(stereo not given)", "outcome": "inactive"}
    ]}
  ]
}
